From PubChem BioAssay AID489025 (Southern Research Specialized Biocontainment Screening …, 2010)
Among all 2,300 compounds or so, about 790 (34%) were called active. How the calls were made is not given here. This is one part of the list. Results with a measured potency or affinity are listed apart.

Experiment: THP-1 cell cytotoxicity, dose response, cytotoxicity control for non-replicating M. tuberculosis project (AID 489025)
Conditions: THP-1 cell viability; series mostly up to 40 µM

SMILES | outcome
CC(NC(=O)COc1ccccc1F)C1CC2CCC1C2 (stereo unspecified) | inactive
O=C(NCCc1ccccc1)c1nc(-c2cccs2)no1 | inactive
CCOC(=O)Nc1cccc(OCC(=O)Nc2ccccc2OC)c1 | inactive
Cc1ccc(CNCc2cc(Cl)ccc2O)cc1 | inactive
COc1ccc(NC(=O)COc2ccccc2)cc1Cl | inactive
CC(Cc1ccccc1Sc1ccccc1)N(C)C (stereo unspecified) | inactive
CCOc1ccccc1NC(=O)COn1nnc2ccc(Cl)cc21 | inactive
CCOc1cccc2cc(C(=O)Nc3nccs3)c(=O)oc12 | inactive
OC(C#CCN1CCOCC1)c1cccs1 (stereo unspecified) | inactive
Cc1[nH]nc2c1C(c1ccc(OC(=O)c3ccco3)cc1)C(C#N)=C(N)O2 (stereo unspecified) | inactive
CCOC(=O)CN1NC2(CCCC(C)C2)NC1=S (stereo unspecified) | inactive
CCOC(=O)c1cc(-c2csc(COc3ccccc3Cl)n2)on1 | inactive
COCCOC(=O)c1c(C)oc2ccc(OC(=O)c3ccco3)cc12 | inactive
CC(=O)N1CCN(C(=O)CC2OC(=O)c3ccccc32)CC1 (stereo unspecified) | inactive
COCCn1c(C)cc(C(=O)COC(=O)c2ccc(Br)o2)c1C | inactive
CCCN1C(=O)SC(CC(=O)Nc2ccccc2)C1=O (stereo unspecified) | inactive
Nc1nnc(Sc2ncccc2[N+](=O)[O-])s1 | inactive
CNc1nnc(Sc2ncccc2[N+](=O)[O-])s1 | inactive
COc1ccc(OCCSc2nnc(Cc3cccc4ccccc34)n2N)cc1 | inactive
O=C(c1ccccc1)n1c(=O)c(F)cn(COCCBr)c1=O | inactive
CCOC(=O)C(Nc1ccc2ccccc2c1)C(=O)OCC | inactive
Cc1nnc(NC(=O)c2ccc3ccccc3c2)o1 | inactive
O=C(Cn1cc([N+](=O)[O-])nc1[N+](=O)[O-])N1CCN(c2ccccc2)CC1 | inactive
COc1cccc(NC(=O)c2cc3ccccc3oc2=O)c1 | inactive
O=c1oc2ccccc2c2c1nc(C(F)(F)F)n2-c1ccccc1 | inactive
COC(=O)CN(C#N)c1nc(SC)nc(N(C)C)n1 | inactive

SMILES | outcome
Cc1ccc(N2NC(=O)/C(=C/C=C/c3ccco3)C2=O)cc1C | inactive
O=C(NC(=S)Nn1cnc2c(cnn2-c2ccccc2)c1=O)c1ccccc1 | inactive
CCOC(=O)Cn1c2ccc(F)cc2c2nc(C)sc21 | inactive
Cc1nnc(N/N=C/c2ccc(Br)cc2)n1N | inactive
Cc1ccccc1OCC(=O)OCC(=O)c1ccc[nH]1 | inactive
CC1(CCc2ccc3c(c2)OCO3)NC(=O)c2ccccc2N1 (stereo unspecified) | inactive
O=C(COc1ccc(Br)cc1)N/N=C1/SCC(=O)N1Cc1ccco1 | inactive
CCc1nnc(N/N=C/c2c(F)cccc2Cl)n1N | inactive
Cc1ccsc1/C=N/NC(=O)c1ccncc1 | inactive
O=C(N/N=C1\CCCc2c1[nH]c1ccc(Cl)cc21)c1ccncc1 | inactive
COc1ccc(C(C)=O)cc1COC(=O)c1ccc2ccccc2n1 | inactive
c1nc2n(n1)C1=C(CCCC1)C1(CCCCC1)N2 | inactive
CCOc1ccc(NC(=O)c2nnn(CC(=O)Nc3ccccc3OC)c2N)cc1 | inactive
CN(C)S(=O)(=O)c1ccc(C(=O)Oc2ccccc2)cc1 | inactive
CCOC(=O)c1ccc(NC(=O)NS(=O)(=O)c2ccc(C)cc2)cc1 | inactive
Cc1ccc(NC(=O)CN(C)CC(=O)Nc2ccc(F)c(Cl)c2)cc1 | inactive
CC1CCN(S(=O)(=O)c2cccc(C(=O)Oc3ccc([N+](=O)[O-])cc3)c2)CC1 | inactive
CC(C)C(=O)Nc1cccc(-c2nc3ccccc3c(=O)o2)c1 | inactive
CCOC(=O)Cn1c(C)c(Br)c(=O)c2cccc(C)c21 | inactive
CN(C)Cc1ccccc1Sc1ccc(Br)cc1 | inactive
FC(F)(F)c1nc(SCc2ccc(Cl)cc2Cl)n[nH]1 | inactive
O=[N+]([O-])c1ccc(CN2CCN(c3ccccc3Cl)CC2)o1 | inactive
COC(=O)COc1ccc(S(=O)(=O)N2CCN(c3ccccc3F)CC2)cc1 | inactive
Cc1ccccc1N1CCN(Cc2ccc([N+](=O)[O-])o2)CC1 | inactive
O=C(CN1CCCCC1)Nc1nnc(-c2ccc([N+](=O)[O-])cc2)s1 | inactive
Cc1cc2cc(CNC(=O)C3CCCC3)ccc2n1C | inactive

SMILES | outcome
O=C(CN1CCN(c2ccccc2)CC1)Nc1nnc(-c2ccccc2)s1 | inactive
O=C(Oc1ccccc1)c1ccc(COC(=O)c2cnccn2)cc1 | inactive
Cc1ccc(CNC(=O)c2cnccn2)cc1 | inactive
COc1ccccc1C1=Nn2c(nnc2C2CCCCC2)SC1 | inactive
O=C(Nc1ccc(Cl)cn1)C1COc2ccccc2O1 (stereo unspecified) | inactive
O=c1oc(-c2cccs2)nc2c1cnn2-c1ccccc1 | inactive
Cc1ccccc1Cn1cc(NC(=O)c2noc(C(C)C)c2[N+](=O)[O-])cn1 | inactive
COc1ccc(CN=C(C#N)C2=C(O)c3ccccc3C2=O)cc1 | inactive
CC(C)CN1C(=O)CC(Sc2ccccc2C(=O)O)C1=O (stereo unspecified) | inactive
CC(=O)c1c(C)n(C)c2ccc(OC(=O)c3ccco3)cc12 | inactive
Cc1ccc(NC(=O)CCSc2nnc(Cc3ccccc3)o2)cc1 | inactive
O=C(NCc1ccccc1CN1CCCC1)c1cc2ccccc2o1 | inactive
Oc1ccc(Cl)cc1CNCc1ccc(F)cc1 | inactive
Brc1ccc(-c2ccc(CNCc3ccccn3)o2)cc1 | inactive
O=c1cc(C(F)(F)F)[nH]c2c(C(F)(F)F)cccc12 | inactive
CN(C)CCN1C(=O)c2oc3ccccc3c(=O)c2C1c1cccc(Br)c1 (stereo unspecified) | inactive
O=C(c1cc2ccccc2o1)N1CCN(Cc2ccccc2)CC1 | inactive
O=C1CCC(=O)N1CNc1ccc(Oc2ccccc2)cc1 | inactive
O=C(Nc1sc2c(c1C(=O)O)CCCC2)c1ccc(F)cc1 | inactive
COC(=O)CCC(=O)Nc1sc(Cc2ccccc2)c(C)c1C(N)=O | inactive
O=C(c1ccc([N+](=O)[O-])o1)N1CCc2ccccc2C1 | inactive
O=C(CCSc1nnc(-c2ccncc2)o1)Nc1ccc(Cl)cc1 | inactive
CC1(C)CC(=O)c2cc(C(=O)NNc3ccccc3)c(=O)n(-c3ccccc3)c2C1 | inactive
Cc1c(Cl)cccc1-c1ccc(CNCc2ccccn2)o1 | inactive
CC(C)(C)CC(=O)NC(=S)NCc1ccco1 | inactive
O=C(c1cc(F)ccc1F)C1CCCN(Cc2ccc3nonc3c2)C1 (stereo unspecified) | inactive

SMILES | outcome
COCc1[nH]nc2c1C(c1sccc1C)C(C#N)=C(N)O2 (stereo unspecified) | inactive
CCOC(=O)N1CCC(N2CCCC(C(=O)c3ccc4cc(OC)ccc4c3)C2)CC1 (stereo unspecified) | inactive
CCOC(=O)CNCCC(=O)c1ccc(Br)cc1 | inactive
O=C(NCc1cccs1)c1ccc([N+](=O)[O-])cc1 | inactive
O=C(Nc1nccs1)c1ccc2ccccc2c1 | inactive
CCOC(=O)c1cc(-c2csc(COc3ccc(Cl)cc3)n2)on1 | inactive
CC(C)CCC1=NN(C(=O)c2ccco2)C(O)(C(F)(F)F)C1 (stereo unspecified) | inactive
Cc1cc(C(=O)NNc2ccc(Cl)cc2)no1 | inactive
O=C(NC(=S)NCCc1ccccc1)c1ccccc1 | inactive
O=C(OCc1ccccn1)c1ccc(COc2ccccc2Cl)o1 | inactive
Cc1n[nH]c(C)c1CCNC(=O)C1CCC(=O)N(Cc2ccccc2F)C1 (stereo unspecified) | inactive
C=CCn1c(NC(=O)c2ccccc2)nc2ccccc21 | inactive
Cn1c(CNc2ccccc2O)nc2ccccc21 | inactive
O=C(Nc1nc2ccccc2n1CCN1CCCC1)C1CCCCC1 | inactive
O=C(Nc1ccc(Cl)cc1)C1CCCC1 | inactive
CCCCSc1nnc(-c2cc(Br)ccc2N)c(=O)[nH]1 | inactive
O=C(c1ccc(Br)o1)N1CCC(Cc2ccccc2)CC1 | inactive
CN1c2ccsc2/C(=N/Nc2ccccc2)CS1(=O)=O | inactive
COC(=O)c1ccc(N2CCN(CCNC(=O)Nc3ccc(OC)cc3)CC2)cc1 | inactive
CCc1ccc(N2CCN(CCNC(=O)Nc3ccc(OC)cc3)CC2)cc1 | inactive
O=C1Nc2cc(C(=O)NCCCN3CCOCC3)ccc2S/C1=C/c1cccc(Cl)c1 | inactive
O=C1CC(N2CCSCC2)C(=O)N1CCc1ccccc1 (stereo unspecified) | inactive
CCOC(=O)C(=O)Cc1nc2ccccc2s1 | inactive
Cc1ccc(-c2nnc(COC(=O)c3cccs3)o2)cc1 | inactive
O=C(COC(=O)CCN1C(=O)/C(=C\C=C\c2ccccc2)SC1=S)Nc1cc(F)ccc1F | inactive
O=C(NCCN1C(=O)S/C(=C\c2ccccc2F)C1=O)C1CCN(S(=O)(=O)c2cccs2)CC1 | inactive

SMILES | outcome
O=C(COc1ccc2ccccc2c1)N1CCCC1 | inactive
O=C(O)CCCCCN1C(=O)/C(=C\c2ccncc2)SC1=S | inactive
CCOC(=O)Cn1cc(C#N)c2ccccc21 | inactive
CC1CCC/C(=C\Nc2ccc(C(=O)O)c(O)c2)C1=O (stereo unspecified) | inactive
Cc1cccnc1NC(=O)C1COc2ccccc2O1 (stereo unspecified) | inactive
N=c1oc2ccccc2cc1C(=O)Nc1ccccc1 | inactive
Cc1cc(Cl)ccc1N(CC(=O)NCc1ccccc1)S(C)(=O)=O | inactive
CC(=O)c1ccc(NC(=O)c2cc(CC(C)C)on2)cc1 | inactive
CN(CCS(=O)(=O)c1ccc(Cl)cc1)Cc1cccnc1 | inactive
O=C(COc1ccc(Br)cc1)N/N=C1/SCC(=O)N1Cc1ccccc1 | inactive
O=C(Nc1nnc(COc2ccc(Cl)cc2)s1)c1ccco1 | inactive
COc1ccc(NC(=O)C(=O)NNC(=O)C(C)Oc2ccc(Cl)cc2Cl)cc1 (stereo unspecified) | inactive
O=C(NC(=S)N1CCN(C/C=C/c2ccccc2)CC1)c1ccco1 | inactive
COC(=O)C(C)Oc1ccc2cc(-c3ccccc3)c(=O)oc2c1 (stereo unspecified) | inactive
C=CCN(CC=C)C(=O)Cc1ccc(F)cc1 | inactive
C=C(C)C1Cc2c(C)nn(-c3nc(C)cc(C)n3)c2C1 (stereo unspecified) | inactive
CCOC(=O)Cn1c(-c2ccccc2)ccc(C#N)c1=O | inactive
CC(=O)Nc1ccc(OC(=O)c2ccc(Br)c([N+](=O)[O-])c2)cc1 | inactive
O=[N+]([O-])c1cnc(Nc2ccc(Cl)cn2)c([N+](=O)[O-])c1 | inactive
NCCNc1ccc([N+](=O)[O-])c2cccnc12 | inactive
O=C1c2cccc3cc([N+](=O)[O-])cc(c23)C(=O)N1c1ccccc1O | inactive
O=c1cc(-c2ccccc2Cl)oc2ccc([N+](=O)[O-])c(O)c12 | inactive
